Test results reported in PubChem BioAssay (NCI).
About 83,000 compounds went through this panel and 20% of them were active in at least one assay; those are over-represented in the sample as a whole.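 Results are percent growth after 48 hours of single-concentration exposure. 100 means growth as in untreated cells, lower positive values show inhibition; negative values down to -100 show cell death.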 Unmarked numbers belong to inactive results. Calls of active or inactive are those of the source. How the source made its calls: active means growth percent below 10; inactive means the rest.

tested on: HS 578T breast; assay: NCI-60 one-dose screen, 48 h (100 = growth as untreated, 0 = no growth, -100 = all killed); settings: 10 µM unless noted

SMILES | growth
CC1=CC[C@@H]2C(C)(C)C(=O)CC[C@@]2(C)[C@@H]1COc1ccc2ccc(=O)oc2c1 | 77.6%
COc1ccc(/C=C2\N=C(Nc3ccccc3)N(NC(=O)c3ccccn3)C2=O)cc1 | 95.3%
COc1ncc(-c2ccc3nccc(C#CCCCCC(=O)NO)c3c2)cc1NS(=O)(=O)c1ccc(F)cc1F | -23.8% (active)
COc1ccc2c(c1)C(C)Cc1c(Cl)ncnc1N2C (stereo not drawn) | 16.9%
CC[C@@H]1NC(=O)[C@@H]2CCCCN2C(=O)[C@@H]2CCCN2C(=O)[C@@H](NC(=O)[C@H](Cc2cc(F)cc(F)c2)NC(=O)Nc2ccc(C3CC3)cc2F)[C@H](C)OC(=O)[C@@H]2C[C@@H](C)CN2C1=O | 20.6%
CCN(CC)c1cc(N)c(Cc2c(N)cc(N(CC)CC)cc2Cl)c(Cl)c1 | 56%
O=C1COCCN1c1ccc(Nc2nc(Cl)nc(N3CCOCC3)n2)cc1 | 104%
Cn1cc(-c2nnc(-c3cn(C)c4ncc(Br)cc34)s2)c2cc(Br)ccc21 | 89.3%
Nc1ccc2c(c1)Cc1cc(NC(=O)C(F)(F)F)ccc1-2 | 119%
COc1ccc(-c2cc(-c3ccc(Cl)cc3)nc(NCCCCNc3ccnc4cc(Cl)ccc34)n2)cc1 | 81.5%
C#C[C@]1(O)CC[C@H]2[C@@H]3CC=C4c5nc(Nc6ccc(OC)cc6OC)sc5CC[C@]4(C)[C@H]3CC[C@@]21C | -12.7% (active)
CNC(=O)c1cc(Oc2ccc3nc(NC(=O)c4ccc5ncccc5c4)sc3c2)ccn1 | 108%
COc1ncc(-c2ccc3nccc(C#CCCCCC(=O)O)c3c2)cc1NS(=O)(=O)c1ccc(F)cc1F | -10.2% (active)
CCc1ccc(C2=C/C(=C/c3ccccc3)C(=O)N2CCc2ccc(S(N)(=O)=O)cc2)cc1 | 97.5%
Cc1ccc(-c2cn(C/C=C3\C=CN(S(=O)(=O)c4ccccc4)CC3)nn2)cc1 | 97.2%
CCN1c2ccccc2C(Cl)(c2ccc(N(C)C)cc2)c2ccccc21 | 102%
COc1ccc(-c2ccc(NNC(=O)c3ccc(F)cc3)nn2)cc1OC | 41.1%
c1ccc(-c2nnc(-c3c[nH]c4ncccc34)s2)cc1 | 97.1%
COc1c(B(O)O)cccc1-c1nc2ccc3[nH]ncc3c2c2c1CCC2 | 17.7%

SMILES | growth
O=C1/C(=C\c2cccn2Cc2ccccc2)c2ccccc2N1c1c(Cl)cccc1Cl | 83.2%
CN(C)c1ccc(-c2ccc(-c3ccc(C(=N)N)cc3)s2)cc1 | 104%
CC(C)(C)c1cc(C(=O)Nc2ccc(C(=O)NCCN)cc2)cc(C(C)(C)C)c1 | 81.7%
CC1=CC[C@@H]2C(C)(C)[C@@H](O)CC[C@@]2(C)[C@@H]1COc1ccc2ccc(=O)oc2c1 | 44.2%
CCn1cc(-c2cc(-c3ccc(Cl)cc3)nc(N)n2)c(-c2ccc(Br)cc2)n1 | 96.7%
COc1cc(-c2cc(-c3ccc(Nc4ncnc5cc(Cl)ccc45)cc3)nc(N3CCCCC3)n2)cc(OC)c1OC | 98.7%
Cn1cc(-c2nnc(-c3ccccc3)s2)c2cc(Br)cnc21 | 79.9%
CC(=O)Nc1ccc2nc3ccc(NC(C)=O)cc3[n+](-c3ccccc3)c2c1 | 263%
Cc1cccc(C[C@H](NC(=O)Nc2ccc(Cl)cc2F)C(=O)N[C@@H]2C(=O)N3C[C@H](O)C[C@H]3C(=O)N3CCCC[C@H]3C(=O)N[C@@H](C)C(=O)N3C[C@H](C)C[C@H]3C(=O)O[C@H]2C)c1 | 10.9%
COc1ccc(NC(=S)NNc2ccc(-c3ccc(OC)c(OC)c3)nn2)cc1 | 95.8%
Cn1cc(-c2nnc(-c3cn(C)c4ncccc34)s2)c2ccccc21 | 83.7%
Fc1cc2[nH]ncc2c2c3c(c(-c4cn[nH]c4C(F)(F)F)nc12)C1CCC3C1 (stereo not drawn) | -10.8% (active)
COc1ccc2nc3cc(Cl)ccc3c(Nc3ccc(O)cc3)c2c1 | 76.2%
CCOC(=O)n1cc(C2=C(c3ccc(OC)c(OC)c3)COC2=O)c2ccccc21 | 36.2%
C[n+]1c(-c2ccccc2)c2cc(N)ccc2c2ccccc21 | 27.1%
Fc1cc2[nH]ncc2c2c3c(c(-c4cn[nH]c4)nc12)CCCC3 | -3.3% (active)
CCN(CC)c1ccc2cc(NC(=O)OCCNC(=O)CCNC(=O)[C@H](CC(C)C)NC(=O)C(C)(C)NC(=O)C(C)(C)NC(=O)[C@H](CC(C)C)NC(=O)CCNC(=O)C(C)(C)NC(=O)[C@H](CC(C)C)NC(=O)CCNC(=O)[C@@](C)(CC)NC(=O)[C@H](C)NC(=O)CCNC(=O)C(C)(C)NC(=O)[C@H](C)NC(=O)[C@@H]3CCCN3C(=O)[C@@](C)(CC)NC(=O)[C@H](Cc3ccccc3)NC(=O)C3CCCN3C(=O)C(C)(C)NC(=O)C3CCCN3C(=O)C(C)(C)NC(C)=O)c(=O)oc2c1 (stereo partly drawn) | -60.1% (active)
COc1cc(NCc2cn(-c3ccc(C(=O)O)cc3)nc2-c2ccc(C(=O)O)cc2)cc(OC)c1OC | 95.6%
CC(C)CCSc1nc(N)nc2nc[nH]c12 | 122%
